Data on 40 sequences can be found in the supplement of paper PMC6555819.

The test system of this experiment is RXRa DBDmut IVT, anti-RXR (DBD mutation: RXRa K156A/R161A, NR concentration 90 nM). Put plainly: PBM binding z-score (relative to random genomic background probes); higher = stronger binding; sequences stand for … in GC…GCGATTGACAGCGTAGAATGAAGG
In a few lines: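 Each nuclear receptor dimer, without ligand, was incubated for 1 h on custom Agilent 4×180K protein-binding microarrays. Binding was detected with antibodies against each partner (one per run), and scanned fluorescence was regression-normalized. The binding z-scores are referenced to random human genomic background probes.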
Regarding TTACGAAGGTGAAGGTCGTTGATCCCTCTGTAGA, the PBM binding z-score worked out at 0.133.
Consider TAGTCTAGGTCATTCAGGGGCCAGTATAGAAAGC, for which the PBM binding z-score came out at 2.05.
As to GCTTGTAGATCAAGGTTAAGAAAGACTAAGCTAA, the PBM binding z-score is -0.146.
With GCTGCTAGGTCAGGTGGGTCAGCTAACGGGTACG, the PBM binding z-score was found to be 0.0363.
GATACAGGGTCAAGGCTAGAGTACGCGTATTGAT yielded a PBM binding z-score of 2.4.
The figure for AACGAAAGGTCGAGGTGAGTATAGAGAAAGGGAA is 0.969; for AATACAGGGTAATCGTAGGCCAGAGTACGCACAG it is -0.324; for TCGAGTAGGTTAGTAGGGGCATTCAGCCAACATA it is 0.422.
The sequence CCTGCTAGGGCATGGTCAGCTAATCTACAGTATG gave a PBM binding z-score of -0.538.
With ACAGACAGGTGAGTGAAAGTAACTCAGCTGGACG, the PBM binding z-score was -0.517.
Consider CCTCGGAGGACAGAAGGTCAGGGCTGTCCGCTTT, for which the PBM binding z-score is -0.126.
Consider CGTCCAAGGTCAATGCTAGTTCAGTGAAAGCATT, for which the PBM binding z-score was 3.83.
Sequence ATCTCTAGGTAAGCCTCAGTTCAGTGAAGAACGC gave a PBM binding z-score of 0.247.
TCGAGTAGGTTAGTCGGGGCATTCAACCAACATA yielded a PBM binding z-score of 0.482.
CGAACTAGGACAAGGACAGTGAATCTCCGCACGC showed a PBM binding z-score of 0.343.
The figure for CGTCCAAGGTCAGAGAGGTCAGTGAGTGCCGAGT is 3.37; for ACAGACAGGTGCGTGAAGGTAACTCAGCTGGACG it is -0.249.
Sequence GCTCGGAGGACCAGGTCAGAGCTTTGTCCGTAGA yielded a PBM binding z-score of -0.305.
For GTACCAAGGTGAATAGGTCGTTGCTGAGTAGGCG, the PBM binding z-score is -0.0766.
Turning to TAGCCTAGGTCAAATCGGGCCAGTATACGCTATA, the PBM binding z-score was 0.997.
ACTATTAGTTGAAACGAGGGCAACCGATAGGTTG had a PBM binding z-score of 0.84.
With AGAATGAGGTTAAGAGCAGGGAAACAGAATACAT the figure was 0.729; with TTTCAAAGTTCAAAGGTAACGTAAGTATCCACAC, 4.68.
Sequence CGAACTAGGTCAGTACAGGACAGTGAAGGATGAT gave a PBM binding z-score of 0.399.
Regarding AGGCAAAGTTCAGGACGAGGTAACGTAAAGCACG, the PBM binding z-score is 2.98.
The sequence TTACAAAGGTGAAGGTCGTTGATCCCTCTGTAGA registered a PBM binding z-score of 0.165.
ACTAGTAGTTGAGACGAGGGCAACCGATAGGTTG registered a PBM binding z-score of -0.186.
TGTATGAGGTTATAAGATCAGGGAACGTTGCAAA showed a PBM binding z-score of 1.02.
CCTAGTTGGGCAAGGTCACACACGCTATAGGTAC registered a PBM binding z-score of 1.51.
In the case of ACAGACAGGTGTGTGAAGGTAACTCAGCTGGACG, the PBM binding z-score was -0.313.
CAAACTTGGTCAAGAGGTCAAAGTCCGCTTCCCG yielded a PBM binding z-score of 2.03.
In the case of CAAACTAGGTCACTGGAAGGTCAAAGTCCGCATG, the PBM binding z-score is 1.96.
With GTACCAAGGCGAATAGGTCGTTGATGAGTAGGCG the figure was -0.465; with TCTATTACTTGATTAGGGCAACCGAAACAGCGGA, 1.1.
As to TAGCCTAGGTTAGATCGGGCCAGTATACGCTATA, the PBM binding z-score is -0.662.
Take TCTAGTTGTTCACGGAGGTCACACACGACGGGTA: the PBM binding z-score came to 1.18.
For CGAACGAGAGCATGAGTTGATAGCAAATGCCGAT, the PBM binding z-score was 0.193.
TTACCAAGGTGAAAGGTCGTTGACGCACGCCTTG gave a PBM binding z-score of 0.212.
As for GCTGCTAGGTCAACCGATGGTCAGCTAAAGCTCG, the PBM binding z-score is 1.31.
In turn, ACTCGGAGGACAAAAGTCAGAGCTACGCCAGTGA came in with a PBM binding z-score of 0.783.
